Source: PubChem BioAssay AID2101 (National Center for Advancing Translational Sciences (NCATS), 2009)
About 300 (0.091%) of roughly 330,000 compounds were called active. Inconclusive results (about 4%) are left out. The call rests on the fitted dose curve; in most records, active means well fitted inhibition curve with a large enough effect; inconclusive means small, poorly fitted or top-dose-only effect, or effect the other way, or another doubt; inactive means no such curve, though single readings can be large or run the other way. The sample as a whole holds a higher share of actives than the screen did.

target: Lysosomal acid glucosylceramidase (Homo sapiens) (UniProt P04062); assay: qHTS Assay for Inhibitors and Activators of N370S glucocerebrosidase as a Potential Chaperone Treatment of Gaucher Disease; settings: N370S GC spleen homogenate, 4MU-glucoside fluorescence; series mostly up to 59.4 µM; activity change, negative = inhibition: at the top concentration;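 on activity change, negative = inhibition: 0% = full enzyme activity and -100% = no enzyme basal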
Excerpt: NIH Chemical Genomics Center [NCGC]
NIH Molecular Libraries Probe Production Centers Network [MLPCN]
Assay Submitter (PI): Wei Zheng
Glucocerebrosidase (GC) catalyzes the hydrolysis of beta-glucocerebroside to glucose and ceramide in lysosomes. Mutations in the glucocerebrosidase gene result in Gaucher disease, an autosomal recessive lysosomal storage disorder. Many of the mutations encountered in patients with Gaucher disease are missense alterations that may cause misfolding, decreased stability and/or mistrafficking of this lysosomal protein. […] These inhibitors include iminosugar analogs and three non-iminosugar inhibitors identified from a previous HTS of 62,000 compounds with the wild type recombinant enzyme. However, the enhancement of enzyme activity by the chaperone action of an enzyme inhibitor must be balanced against the direct inhibition of the enzyme. An enzyme activator could also function as a chaperone by binding to the enzyme and helping to correct its misfolding and mistrafficking. While activators for GC have not yet been identified, they may have better therapeutic potential than inhibitors. Therefore the discovery and development of chemical activators may provide a new strategy for the chaperone therapy.
We have optimized a new assay using N370S mutant GC derived from the spleen of a Gaucher patient. […] In addition, the MLPCN compound library has expanded, which increases the chance of finding new and better probes.
NCGC Assay Protocol Summary:
This is a fluorogenic enzyme assay with 4-methylumbelliferyl-beta-D-glucopyranoside as the substrate and N370S glucocerebrosidase from human spleen homogenate as the enzyme preparation. Upon the hydrolysis of this fluorogenic substrate, the resulting product, […] which can be detected by a standard fluorescence plate reader. Data were normalized to the controls for basal activity (without enzyme) and 100% activity (with enzyme). The AC50 values were determined from concentration-response data modeled with the standard Hill equation.
Assay buffer: 50 mM citric acid (titrated with potassium phosphate to pH 5.0), 100 mM potassium chloride, 10 mM sodium chloride, 1 mM magnesium chloride, 0.01% Tween-20.
1536-well assay protocol:
(1) Add 2 ul/well of spleen homogenate (27 ug final)
(2) Add 23 nL compounds in DMSO solution. The final titration was 0.5 nM to 58 uM.
(3) Add 2 ul of substrate (1 mM final)
(4) Incubate at 37C for 40 min.
(5) Add 2 ul stop solution (1M NaOH and 1M Glycine mixture, pH 10)
(6) Detect the assay plate in a ViewLux plate reader (PerkinElmer) with Ex=365 nm and Em=440nm.
Keywords: Glucocerebrosidase, beta-glucosidase, Gaucher Disease, pharmacological chaperone, chaperone therapy, high throughput screening, glucocerebrosidase inhibitor, MLSMR, MLSCN, NIH Roadmap, qHTS and NCGC
Potency means the concentration at half of the fitted maximal effect.

Activity change, negative = inhibition, inactive:
O=C(NCc1ccco1)O[C@@H]1C(=O)c2cc(Br)ccc2O[C@H]1c1ccc2c(c1)OCO2 0.0082%, CCn1c(=O)c(=O)n(CC)c2cc(N3CCCCC3)c(NC(=O)c3ccc(Cl)cc3)cc21 3.98%, CCC(C)C(N=C1NS(=O)(=O)c2ccccc21)C(=O)N1CCC(C)CC1 (centres undefined) 2.41%, O=C1CN(Cc2ccccc2)S(=O)(=O)c2ccccc21 -5.5%, C#CCOCCOCCOCCNc1nc(N2CCN(C(=O)CCCCCCCCCCNC(=O)Cn3cc(CCCCCN)nn3)CC2)nc(N2CCN(C(=O)CCCCCCCCCCNC(=O)[C@H](CO)n3cc(CCCSC)nn3)CC2)n1 -28%, C#CCOCCOCCOCCNc1nc(N2CCN(C(=O)Cn3cc(CCCCN)nn3)CC2)nc(N2CCN(C(=O)[C@H](CCCCN)n3cc(CCC(=O)O)nn3)CC2)n1 -0.601%, O=c1c(O)c(-c2ccc(O)cc2)oc2ccccc12 21%, CCCCN(CC(=O)Nc1cccc(S(=O)(=O)N2CCCC2)c1)Cc1nc2ccccc2c(=O)[nH]1 12.9%, COc1cc(C(=O)OCC(=O)NC23CC4CC(CC(C4)C2)C3)cc(OC)c1OC -2.45%, CN1CCN(c2ncc3nc(-c4ccc(Cl)cc4)c(=O)n(-c4ccccc4)c3n2)CC1 -18.9%, COC(=O)C(C(=O)OC)[C@@H]1CCCC(=O)C1 8.05% [at 12.8 µM], COc1ccc(-c2ccc(C3C4C=CCCC4(C)C(=O)N3Cc3ccccc3)c(F)c2)cc1OC (centres undefined) 2.67%, CCc1ccc(CN(C)C(C)C(=O)Nc2ccc(S(=O)(=O)N3CCCC3)cc2)cc1 (centres undefined) -12.1%, Cc1csc(SCC(=O)N(c2ccccc2)C(C)C)n1 -6.31%, c1cncc(CNc2ccnc(-c3ccc4c(c3)OCO4)n2)c1 -11.9%, CC(=O)c1ccc(OCCCC(=O)Nc2ccc(C)c(S(=O)(=O)N3CCOCC3)c2)cc1 0.719%, Cc1ccc(-c2cccc([C@H]3[C@@H]4C=CC[C@@H](C)[C@@H]4C(=O)N3Cc3ccccc3)c2)cc1 7.79%, O=C(C1CC(=O)N(C2CCCC2)C1)N1CCN(c2cccc(C(F)(F)F)c2)CC1 (centres undefined) -9.54%, CC(C)C[C@@H](CC(=O)N[C@@H](CCC(=O)O)CC(=O)O)NC(=O)[C@@H]1CCCC[C@H]1NC(=O)C[C@@H](NC(=O)C[C@H](CO)NC(=O)[C@@H]1CCCC[C@H]1N)C(C)C -2.87%, COc1cc(OC)c2c(c1C(CCN1CCCCC1)c1ccc(N(C)C)cc1)OC(=O)CC2c1ccc(N(C)C)cc1 (centres undefined) -10.2%, O=S(O)S(=O)(=O)O -2.71%, Cc1nnc(NC(=O)c2ccc3nccnc3c2)s1 -1.49%, CCCC[C@H]1C(=O)N(c2ccccc2)N(c2ccc(O)cc2)C1=O 11.4% [at 21.6 µM], CCNc1ncc2ncc(=O)n(Cc3cccc(OC)c3)c2n1 26.5%, CN1CCc2nc(-c3ccccc3)c(-c3ccccc3)cc2C1 -2.21% [at 12.8 µM], CC(C)[C@@H](CC(=O)N[C@@H]1CCNC[C@H]1C(=O)N[C@H](CC(=O)N[C@@H](CCC(=O)O)CC(=O)O)Cc1ccccc1)NC(=O)C[C@H](CO)NC(=O)[C@@H]1CNCC[C@H]1N 2.57%, COc1cc(C(c2c(NC(=O)c3ccco3)sc(C)c2C)N2CCOCC2)cc(OC)c1OC (centres undefined) -2.37%, Cn1nc(C(=O)OCC(=O)N(Cc2ccccc2)C(C)(C)C)c2ccccc2c1=O -0.388%, CCc1cccc(NC(=O)COC(=O)c2cc(=O)c3ccccc3o2)c1 0.464%, C=CC(=C)CCC=C(C)C 10.8%, Cc1ccc(C(CC(=O)O)NC(=O)c2ccc(S(=O)(=O)N3CCCC3)cc2)cc1 (centres undefined) -0.149%, CN(CC(=O)NC(=O)Nc1ccccc1F)Cc1ccccc1 -12.4%, CC(C)(C)c1ccc(S(=O)(=O)N2CCN(C(=O)c3ccc4c(c3)C(=O)N(Cc3ccncc3)C4=O)CC2)cc1 -4.23%, COC(=O)[C@H]1C[C@@H]1[C@H](NC(=O)Oc1ccc(F)cc1)c1ccccc1 2.79%, C=CCC(C)(O)c1ccco1 (centres undefined) -11%, O=C(Nc1cccc(C(=O)NC2CC2)c1)c1ccc(F)c(S(=O)(=O)N2CCOCC2)c1, COc1cc2c(cc1OC)CN(C(C)C(=O)Nc1cccc(S(=O)(=O)N3CCOCC3)c1)CC2 (centres undefined) -1.61%, OC[C@H]1O[C@@H](n2cnc3c(NC4CCCC4)ncnc32)[C@H](O)[C@H]1O 1.48%, CCC(=O)c1ccc(OCC(=O)N(CC)CC2COc3ccccc3O2)cc1 (centres undefined) -0.293%, CCN(c1ccccc1)S(=O)(=O)c1cc(C(=O)NCc2ccccn2)ccc1C -1.72%, COc1ccccc1-c1nc(NCCNC(C)=O)c2ccccc2n1 -7.54%, C=CCN1C(=O)c2ccc(C(=O)N3CCC(C(=O)OCC)CC3)cc2C1=O -1.64%, CO[C@@]12[C@@H](COC(N)=O)C3=C(C(=O)C(C)=C(N)C3=O)N1C[C@@H]1N[C@@H]12 -3.21%, COc1ccc(C2CC(O)(c3ccccc3)Oc3cc(C)cc(C)c32)cc1 (centres undefined) 3.66%, COc1ccc(C2/C=C\CN(Cc3ccco3)C(C)C(=O)N2Cc2ccc(F)cc2)cc1 (centres undefined) -4.54%, COC(=O)c1sc(NC(=O)COC(=O)C2CCC2)c(C(=O)OC)c1C -10.4%, Oc1ccc(-c2c(-c3ccccc3)nn3c(C(F)(F)F)cc(C(F)(F)F)nc23)cc1 -2.59%, CN1CCN(c2ccc(NC(=O)c3cc(Cl)c4c(c3)OCCO4)cc2)CC1 -1.3%, O=C(CCNC(=O)c1ccc([N+](=O)[O-])cc1)NC1CCCCC1 -0.406%, O=C(NCc1ccccn1)[C@]1(C(F)(F)F)C[C@H](CCc2ccccc2)CCCO1 7.16%, Cc1cccc(CNc2ccnc(-c3cccnc3)n2)c1 4%, CCCCNc1nc(C)nc2c1nc(-c1ccccc1)n2CCCCN(CC)CC -8.02%, COc1ccc2c(c1)O[C@@H](c1ccc3c(c1)OCO3)[C@H](OC(=O)NCCc1ccc(OC)c(OC)c1)C2=O 1.5%, O=S(=O)(NC1CCN(S(=O)(=O)c2ccc3c(c2)OCCO3)CC1)c1c(F)cccc1F -3.77%, CNC(=O)[C@]1(C(F)(F)F)C[C@H](CCc2ccccc2)CCCO1 1.95%, Cc1ccc(SCC(CC(C)C)N2CCN(CCc3ccccc3)CCC2=O)cc1 (centres undefined) -11.1%, COC(=O)C(CC(C)C)NS(=O)(=O)c1cc(Br)ccc1Br (centres undefined) -1.26%, Cc1[nH]c(C)c(S(=O)(=O)N2CCN(c3cccc(C(F)(F)F)c3)CC2)c1C(=O)N1CCCC1 -10.1%, O=C(CN1CCCCC1)NC(=O)Nc1ccccc1F -13.3%, Cc1cccc(N2CCN(C(=O)c3cccc(S(=O)(=O)N4CCc5ccccc5C4)c3)CC2C)c1 (centres undefined) -25.4%, CN(CC(=O)NCCc1ccc(F)cc1)CC(=O)Nc1ccc(F)c(F)c1F -17.8%, Fc1ccc(Cl)cc1-c1nc(Nc2ccncc2)c2nccnc2n1 -3.89%, CC1Cc2ccccc2N1S(=O)(=O)c1cccc(C(=O)NCC(c2ccco2)N2CCCC2)c1 (centres undefined) -17.1%, COCCNc1nc(-c2ccccc2)nc2c1oc1ccccc12 26.2%, CC(OC(=O)Cc1ccc(F)cc1)C(=O)N1CCc2ccccc21 (centres undefined) 0.251%, C=CCOC(=O)C(=C)C -1.86%, Cc1csc(NC(=O)C2CCN(S(=O)(=O)c3ccccc3)CC2)n1 -2.1%, C=C(C)C(=O)c1ccc(F)cc1 5.76%, Cc1cc(N(C)C)nc(Cl)n1 0.258%, COc1ccc(CC(N)C(=O)NC2C(O)[C@H](n3cnc4c(N(C)C)ncnc43)O[C@@H]2CO)cc1 (some centres undefined) 1.71%, CC(C)c1cnc(NC(=O)Cc2ccccc2)s1 21.3%, CCCCn1c(N)c(N(CCC(C)C)C(=O)COC(=O)c2ccc(CC)cc2)c(=O)[nH]c1=O -8.39%, Cc1ccc(C)c(NC(=O)C(c2ccccc2)N2CCN(CC(=O)NC3CC3)CC2)c1 (centres undefined) -6.58%, COc1cccc(NC(=O)CN(C)C(=O)/C=C/c2cn(-c3ccccc3)nc2-c2cccs2)c1 6.87%, CCOC(=O)Cn1c(=O)sc2cccc(Cl)c21 9.84%, CN(C)CCCNC(=S)NCc1ccc(Cl)cc1 -7.45%, C[C@@H]1O[C@@H](O[C@@H]2[C@@H](O)[C@H](OCCc3ccc(O)c(O)c3)O[C@H](CO[C@@H]3O[C@H](CO)[C@@H](O)[C@H](O)[C@H]3O)[C@H]2OC(=O)/C=C/c2ccc(O)c(O)c2)[C@H](O)[C@H](O)[C@H]1O -12.8%, CC1(C(=O)OCC(=O)Nc2ncc(Cl)cc2Cl)CC1(Cl)Cl (centres undefined) -0.315%, CC(C)(O/N=C(\C(=O)N[C@@H]1C(=O)N2C(C(=O)[O-])=C(C[n+]3ccccc3)CS[C@@H]12)c1csc(N)n1)C(=O)O 5.35% [at 21.6 µM], CC1(C)OC2CC3C4CCC5=CC(=O)CCC5(C)C4(F)C(O)CC3(C)[C@]2(C(=O)CCl)O1 (some centres undefined) -5.68%, CC(C)C(NS(=O)(=O)c1ccc(-c2ccc(Br)cc2)cc1)C(=O)O (centres undefined) -1%, CCCN1CCC(=O)N(C(CSc2ccc(C)cc2)Cc2ccccc2)CC1 (centres undefined) -17.3%, O=C(COC(=O)c1ccccc1Cl)NC1CCCCCCC1 1.18%

Potency, active:
N#Cc1cc2[nH]c(=O)c(=O)[nH]c2cc1[N+](=O)[O-] 22.4 µM, CCC(=O)OCCNc1nc(-c2ccccc2)nc2ccccc12 2 µM, Cc1ccccc1CN1C(=O)c2ccccc2Sc2ccc(C(=O)NCCCN3CCOCC3)cc21 11.2 µM, Cc1cc(N)n2nc(-c3ccc(C(C)(C)C)cc3)cc2n1 10 µM, COc1cc(C2C(C#N)=C(C)NC3=C2C(=O)CC(C)(C)C3)ccc1O (centres undefined) 10 µM, C#CCOCCOCCOCCNc1nc(N2CCN(C(=O)CCCCCCCCCCNC(=O)[C@H](CCCCN)n3cc(C)nn3)CC2)nc(N2CCN(C(=O)CCCCCCCCCCNC(=O)[C@H](CO)n3cc(CCCSC)nn3)CC2)n1 15.8 µM
